Measurements reported in PubChem BioAssay (NCI).
The panel holds about 83,000 compounds, 20% with a hit somewhere; the sample as a whole holds those more often.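 Growth was measured after 48 h exposure to one concentration of compound in 96-well plates. Values under 10 count as active.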 Unmarked numbers belong to inactive results. Calls of active or inactive are those of the source.

System: HL-60(TB) leukemia
Test: NCI-60 one-dose screen, 48 h (100 = growth as untreated, 0 = no growth, -100 = all killed)
Conditions: 10 µM unless noted

| SMILES | growth |
| --- | --- |
| CC1(CO)CCCC1NCCNC1CCCC1(C)CO (configuration not stated) | 95.2% |
| CCCCCCCCCCCC(=O)[O][Sn]([CH2]CCC)([CH2]CCC)[CH2]CCC | -44.1% (active) |
| CC[C@H]1OC(=O)[C@H](C)[C@@H](O[C@H]2C[C@@](C)(OC)[C@@H](O)[C@H](C)O2)[C@H](C)[C@@H](O[C@@H]2O[C@H](C)C[C@H](N(C)C)[C@H]2O)[C@](C)(O)C[C@H](C)CN(C)[C@H](C)[C@@H](O)[C@]1(C)O | 89.9% |
| O=C(CCCCC(=O)Nc1ccc2c(c1)/C(=C/c1ccc[nH]1)C(=O)N2)NO | 107% |
| CCOC(=O)c1sc(/N=C2\NC(=O)/C(=C/c3ccc(N4CCN(C)CC4)cc3)S2)nc1C | 100% |
| COc1ccc(C(=O)/C=C/c2cc(-c3cc(OC)c(OC)c(OC)c3)n[nH]2)cc1OC | 3.15% (active) |
| Clc1nc(Cl)c2ncn(CC#CCn3cnc4c(Cl)nc(Cl)nc43)c2n1 | -58.3% (active) |
| Cc1cc(/C=C2\SC(=Nc3ccccc3)N(C3CCCC3)C2=O)c(C)n1-c1ccc(Cl)cc1 | -27.3% (active) |
| Cc1cc(N(CCNc2ccnc3cc(Cl)ccc23)Cc2ccc3c(c2)OCO3)nc(N2CCCC2)n1 | -61.9% (active) |
| O=C(/C=C(O)/C=C/c1cccc2[nH]ccc12)/C=C/c1cccc2[nH]ccc12 | 39.4% |
| C=C(C)[C@@H]1CC[C@]2(C(=O)NC(COC(=O)C(Cl)Cl)(COC(=O)C(Cl)Cl)COC(=O)C(Cl)Cl)CC[C@]3(C)[C@H](CC[C@@H]4[C@@]5(C)CC[C@H](OC(C)=O)C(C)(C)[C@@H]5CC[C@]43C)[C@@H]12 | 16.7% |
| Cc1ccc2c(c1)C(=O)/C(=C/c1ncc([N+](=O)[O-])n1C)O2 | -13% (active) |
| CC(=O)Oc1ccccc1C(=O)Nc1ncc([N+](=O)[O-])s1 | -43.8% (active) |
| COc1c2ccoc2c(/C=C/C=O)c2oc(-c3ccccc3)cc(=O)c12 | 7.67% (active) |
| C=CC(=O)N[C@H](Cc1ccc(-c2cc(Cl)cc(Cl)c2)cc1)[C@H](O)[C@@H](O)C(=O)O | 109% |
| O=C(CCc1nnc(SCc2ccccc2)s1)c1nc2ccccc2[nH]1 | 92.3% |

| SMILES | growth |
| --- | --- |
| Cc1cc(C)cc(Nc2ccc([N+](=O)[O-])c(NCCN3CCOCC3)n2)c1 | -13.9% (active) |
| O=C(Nc1ccc(F)cc1)Nc1ccccc1CNc1nc(Nc2ccc(OCCN3CCCC3)cc2)ncc1Cl | -39.6% (active) |
| COc1cccc2c1C(=O)c1c(O)c3c(c(O)c1C2=O)C[C@@](O)(C(=O)COC(=O)c1cccnc1)C[C@@H]3OC1CC(N)C(O)C(C)O1 (some centres not stated) | -27% (active) |
| CCc1ccc(CCN2C(=O)c3ccccc3C2=O)nc1 | 120% |
| c1ccc2c(-c3cnn4cc(-c5ccc(N6CCNCC6)cc5)cnc34)ccnc2c1 | -55.7% (active) |
| CCCC(=O)c1cccs1 | 87.9% |
| COc1ccc(N2CCN(S(=O)(=O)c3oc(-c4ccccc4)nc3C#N)CC2)cc1 | 50.5% |
| COc1ccc(/C=C/C(=O)c2ccc(-n3cc(CN4CCN(c5cc6c(cc5F)c(=O)c(C(=O)O)cn6C5CC5)CC4)nn3)cc2)cc1 | 85.9% |
| Cc1nc2cc(-n3c(-c4ccc(F)cc4)nc4ccccc4c3=O)ccc2n1Cc1ccccc1 | 57.7% |
| Cc1cc(N2CCSCC2)nc(NC2CCCC(Nc3ccnc4cc(Cl)ccc34)C2)n1 (configuration not stated) | -68.7% (active) |
| O=C(NOCCO)c1cc(CN2OCCCC2=O)c(F)c(F)c1Nc1ccc(I)cc1F | 18.2% |
| CC(=O)O[C@H]1CC[C@]2(C)[C@H]3CC=C4[C@@H]5CC(C)(C)CC[C@]5(C(=O)N5CCN(CCC#N)CC5)CC[C@@]4(C)[C@]3(C)CC[C@H]2C1(C)C | 12.9% |
| CCN(CC)CCOC(=O)Nc1ccccc1Cl | 102% |
| N#CC1=C(N)Oc2c(sc3c(F)cccc23)C1c1ccc([N+](=O)[O-])cc1 (configuration not stated) | -7.41% (active) |
| CCOC(=O)c1sc2nc(-c3cccc(O)c3)nc(N3CCOCC3)c2c1C | 78.3% |
| NC(N)=N/N=C/c1ccc(Br)cc1 | -0.0458% (active) |
